# Values quoted from earlier work as cited in PubChem BioAssay AID977610.
# The campaign covered roughly 3,600 compounds. About 3,600 (100%) were called active. The limit is not given here; nearly all actives have Ki up to about 18000 µM. So high a share suggests a set chosen from earlier hits. This is one part of the list. Where a SMILES comes first, the peptide text is derived from it. Non-standard residues stand in square brackets, D forms with d. Square brackets hold non-standard residues; d marks the D form. Residues, ends and D or L forms follow the SMILES beside them. Peptide text beside a SMILES is read from it. [ ]: non-standard residue; d: D form. Orn(CH(NH2)2) = NC(N)NCCC[C@H](N)C(=O)O; Ahx = NCCCCCC(=O)O
# Experiment: PubChem AID 977610
# Details: PDB protein-ligand complexes, literature Ki
compound,measurement,setting,value
Cc1ccc(Nc2ccccc2C(=O)O)c(C(=O)O)c1,Ki,"protein: Anthranilate phosphoribosyltransferase, PDB entry 4gkm",6.8 µM (active)
O=C(O)c1ccccc1Nc1cccc(Nc2ccccc2C(=O)O)c1C(=O)O,Ki,"protein: Anthranilate phosphoribosyltransferase, PDB entry 4m0r",6.2 µM (active)
O=C(O)c1ccccc1C(=O)O,Ki,"protein: Nicotinate-nucleotide pyrophosphorylase [carboxylating], PDB entry 4kww",2.8 µM (active)
O=C(O)c1ccccc1Nc1ccccc1C(=O)O,Ki,"protein: Anthranilate phosphoribosyltransferase, PDB entry 4ij1",4 µM (active)
NC(=O)SCC(=O)Nc1ccccc1C(=O)O,Ki,"protein: Human cathepsin K mutant C25S, PDB entry 4leg",28 µM (active)
Cc1ccc(C(=O)O)c(Nc2c(C)cccc2C(=O)O)c1,Ki,"protein: anthranilate phosphoribosyltransferase (AnPRT; trpD), PDB entry 4giu",4.7 µM (active)
Nc1ccn([C@@H]2O[C@H](CO)[C@@H](O[P+](O)(O)O)[C@H]2O)c(=O)n1,Ki,"protein: Bos taurus ribonuclease A, PDB entry 1rpf",103 µM (active)
Nc1ccn([C@@H]2O[C@H](CO[P+](O)(O)O)[C@@H](O)[C@H]2O)c(=O)n1,Ki,"protein: Bos taurus ribonuclease A, PDB entry 1rnm",844 µM (active)
Nc1ccn([C@@H]2O[C@H](CO)[C@@H](O)[C@H]2O[P+](O)(O)O)c(=O)n1,Ki,"protein: Bos taurus ribonuclease A, PDB entry 1jvu",7 µM (active)
Cc1cc(C)c(/C=N/NC(=O)[C@@H](N)Cc2c[nH]c3ccccc23)c(C)c1,Ki,"protein: Endothiapepsin, PDB entry 4kup",6 µM (active)
Cc1nn(C)c(C)c1Cc1nnc(-c2sc3ccccc3c2OC2CCNCC2)o1,Ki,"protein: Plasmodium vivax N-myristoyltransferase, PDB entry 2yne",0.0027 µM (active)
H-SRWPTTRL-OH,Ki,"protein: CFTR Associated Ligand (CAL) PDZ domain, PDB entry 4k76",4.5 µM (active)
CC[C@H](C)[C@H](NC(=O)[C@H](CO)NC(=O)[C@@H](NC(=O)[C@@H]1CCCN1C(=O)[C@H](Cc1c[nH]c2ccccc12)NC(=O)[C@H](CCCNC(N)N)NC(=O)[C@@H](N)CO)[C@@H](C)O)C(=O)N[C@@H](CC(C)C)C(=O)O (H-S[Orn(CH(NH2)2)]WPTSIL-OH),Ki,"protein: Tax1-binding protein 3, PDB entry 4e3b",0.9 µM (active)
CC[C@H](C)[C@H](NC(=O)[C@H](CO)NC(=O)[C@@H](NC(=O)[C@@H]1CCCN1C(=O)[C@H](Cc1c[nH]c2ccccc12)NC(=O)[C@@H](N)CCCNC(N)N)[C@@H](C)O)C(=O)N[C@@H](CC(C)C)C(=O)O (H-[Orn(CH(NH2)2)]WPTSIL-OH),Ki,"protein: Golgi-associated PDZ and coiled-coil motif-containing protein, PDB entry 4e35",24 µM (active)
CC[C@H](C)[C@H](NC(=O)[C@@H]1CCCN1C(=O)[C@H](CC(=O)O)NC(=O)[C@H](CC(C)C)NC(=O)[C@H](C)NC(=O)[C@@H](N)Cc1c[nH]c2ccccc12)C(=O)N[C@@H](C)C(=O)NCC(=O)N[C@@H](CCCCN)C(=O)N[C@@H](Cc1c[nH]c2ccccc12)C(=O)N[C@@H](CO)C(=O)N[C@@H](CCCNC(N)N)C(=O)O (H-WALDPIAGKWS[Orn(CH(NH2)2)]-OH),Ki,"protein: Acyl-[acyl-carrier-protein]--UDP-N-acetylglucosamine O-acyltransferase, PDB entry 2aq9",0.05 µM (active)
CSCC[C@H](NC(C)=O)C(=O)N[C@@H](Cc1c[nH]c2ccccc12)C(=O)N[C@@H](CC(=O)O)C(=O)N[C@@H](Cc1ccccc1)C(=O)N[C@@H](CC(=O)O)C(=O)N[C@@H](CC(=O)O)C(=O)NCCCCCC(=O)N[C@@H](CCSC)C(=O)N1CCC[C@H]1C(=O)N1CCC[C@H]1C(=O)N[C@@H](C)C(=O)N[C@@H](CC(=O)O)C(=O)N[C@@H](CCC(=O)O)C(=O)N[C@@H](CC(=O)O)C(=O)N[C@@H](Cc1ccc(O)cc1)C(=O)N[C@@H](CO)C(=O)N1CCC[C@H]1C(N)=O (Ac-MWDFDD[Ahx]MPPADEDYSP-NH2),Ki,"protein: interleukin-8(IL-8), PDB entry 1ilq",13 µM (active)
CC[C@H](C)[C@H](NC(=O)[C@H](CCCNC(N)N)NC(=O)CNC(=O)[C@@H](NC(=O)[C@@H](NC(=O)[C@@H](NC(=O)[C@@H](NC(=O)[C@H](CO)NC(=O)CN)C(C)C)C(C)C)[C@@H](C)CC)C(C)C)C(=O)N[C@H](C(=O)N[C@@H](CC(C)C)C(=O)N[C@@H](CO)C(=O)O)[C@@H](C)CC (H-GSVVIVG[Orn(CH(NH2)2)]IILS-OH),Ki,"protein: HCV NS3 protease, PDB entry 1dxp",0.027 µM (active)
H-GGGGGGAVPGSWPW-OH,Ki,"protein: Chymotrypsinogen A, PDB entry 1oxg",2.7e-05 µM (active)
CCC(CC)O[C@@H]1CC(C(=O)O)=C[C@H](n2cc(CCCO)nn2)[C@H]1NC(C)=O,Ki,"protein: Neuraminidase, PDB entry 4ks3",0.43 µM (active)
CCC(CC)O[C@@H]1CC(C(=O)O)=C[C@H](n2cc([C@H](O)CC)nn2)[C@H]1NC(C)=O,Ki,"protein: Neuraminidase, PDB entry 4ks4",0.072 µM (active)
CCC(CC)O[C@@H]1CC(C(=O)O)=C[C@H](n2cc(C(C)(C)O)nn2)[C@H]1NC(C)=O,Ki,"protein: Neuraminidase, PDB entry 4ks5",0.13 µM (active)
CCn1c(O)cc(=O)n(CC)c1=S,Ki,"protein: AmpC beta-lactamase, PDB entry 4kz8",1600 µM (active)
O=C(O)c1ccc(CCNS(=O)(=O)c2ccsc2C(=O)O)cc1,Ki,"protein: AmpC beta-lactamase from E. coli, PDB entry 4jxv",31 µM (active)
O=C(O)C(=O)CO,Ki,PDB entry 4mfe,5400 µM (active)
CC(C)C[C@H](N)C(=O)N[C@@H](CS)C(=O)N[C@@H](CO)C(=O)N[C@@H](CC(=O)O)C(=O)N[C@@H](CCCN=C(N)N)C(=O)NCC(=O)N[C@@H](CS)C(=O)N[C@@H](CCC(=O)O)C(=O)N[C@@H](CC(N)=O)C(=O)N[C@@H](CCCN=C(N)N)C(=O)N[C@@H](Cc1c[nH]c2ccccc12)C(=O)N[C@@H](CS)C(=O)N[C@@H](CCCCN)C(N)=O (H-LCSDRGCENRWCK-NH2),Ki,"protein: urokinase-type plasminogen activator (uPA), PDB entry 4mnx",17.7 µM (active)
NCCCC[C@H](NC(=O)[C@H](CCCN=C(N)N)NC(=O)[C@H](CC(N)=O)NC(=O)[C@H](CCC(=O)O)NC(=O)[C@H](CS)NC(=O)CNC(=O)[C@H](CCCN=C(N)N)NC(=O)[C@H](CC(=O)O)NC(=O)[C@H](Cc1c[nH]c2ccccc12)NC(=O)[C@H](CS)NC(=O)[C@@H](N)CCC(N)=O)C(=O)N[C@@H](CS)C(=O)N[C@@H](CC(N)=O)C(N)=O (H-QCWDRGCENRKCN-NH2),Ki,"protein: urokinase-type plasminogen activator (uPA), PDB entry 4mnw",1.72 µM (active)
C#C[C@@H]1N[C@@H](C)[C@@H](O)[C@H]1O,Ki,"protein: Alpha-L-fucosidase Fuc2970, PDB entry 4pct",0.07 µM (active)
NC(N)NCCCNC(=O)[C@@H]1CCCCN1C(=O)[C@@H](CC1CCCCC1)NCC(=O)O,Ki,"protein: bovine trypsin, PDB entry 1k1o",0.675 µM (active)
Nc1[nH]c(=S)nc2[nH]ncc12,Ki,"protein: PDE10A2, PDB entry 4lkq",450 µM (active)
NC(N)NCCC[C@H](N)[P+](O)(O)O,Ki,"protein: M1 family aminopeptidase, PDB entry 4k5m",193 µM (active)
NC(N)NCCCC[C@H](N)[P+](O)(O)O,Ki,"protein: M1 family aminopeptidase, PDB entry 4k5l",11 µM (active)
C[C@@H]1N[C@@H](C#Cc2ccccc2)[C@H](O)[C@@H]1O,Ki,"protein: Alpha-L-fucosidase Fuc2970, PDB entry 4pcs",0.014 µM (active)
